In experiment [1] the target is Dual specificity protein kinase CLK3 (Homo sapiens) (UniProt P49761). As to conditions: at 1 µM.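 Further: each value is the mean inhibition of CLK3.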
Experiment [2] has as its target Dual specificity tyrosine-phosphorylation-regulated kinase 1A (Homo sapiens) (UniProt Q13627). The following applies: at 0.1 µM.
Experiment [3] has the same target. The following applies: at 1 µM.
In experiment [4] the target is Dual specificity tyrosine-phosphorylation-regulated kinase 1B (Homo sapiens) (UniProt Q9Y463). The following applies: at 0.1 µM.
Chain of Dual specificity tyrosine-phosphorylation-regulated kinase 1B (Homo sapiens) (Q9Y463 whole entry, looked up): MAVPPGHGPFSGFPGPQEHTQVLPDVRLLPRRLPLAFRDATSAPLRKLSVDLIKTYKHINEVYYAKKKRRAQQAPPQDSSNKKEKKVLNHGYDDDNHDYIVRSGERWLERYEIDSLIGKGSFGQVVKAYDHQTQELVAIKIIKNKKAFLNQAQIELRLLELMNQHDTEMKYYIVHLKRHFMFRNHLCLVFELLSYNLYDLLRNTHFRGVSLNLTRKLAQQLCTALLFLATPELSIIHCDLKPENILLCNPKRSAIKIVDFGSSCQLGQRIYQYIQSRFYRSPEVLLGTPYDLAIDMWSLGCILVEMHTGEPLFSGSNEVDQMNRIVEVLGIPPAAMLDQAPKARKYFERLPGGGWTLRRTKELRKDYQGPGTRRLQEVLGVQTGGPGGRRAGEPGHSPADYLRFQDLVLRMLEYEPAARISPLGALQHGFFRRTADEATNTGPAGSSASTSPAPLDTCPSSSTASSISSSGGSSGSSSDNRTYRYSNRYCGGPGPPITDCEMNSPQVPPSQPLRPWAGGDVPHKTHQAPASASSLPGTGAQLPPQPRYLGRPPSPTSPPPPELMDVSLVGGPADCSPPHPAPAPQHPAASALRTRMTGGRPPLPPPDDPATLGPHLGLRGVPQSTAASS
Experiment [5] shares this target. The following applies: at 1 µM.
In experiment [6] the target is T1, Dual specificity tyrosine-phosphorylation-regulated kinase 2 (Homo sapiens) (UniProt Q92630).
T1 sequence (whole entry): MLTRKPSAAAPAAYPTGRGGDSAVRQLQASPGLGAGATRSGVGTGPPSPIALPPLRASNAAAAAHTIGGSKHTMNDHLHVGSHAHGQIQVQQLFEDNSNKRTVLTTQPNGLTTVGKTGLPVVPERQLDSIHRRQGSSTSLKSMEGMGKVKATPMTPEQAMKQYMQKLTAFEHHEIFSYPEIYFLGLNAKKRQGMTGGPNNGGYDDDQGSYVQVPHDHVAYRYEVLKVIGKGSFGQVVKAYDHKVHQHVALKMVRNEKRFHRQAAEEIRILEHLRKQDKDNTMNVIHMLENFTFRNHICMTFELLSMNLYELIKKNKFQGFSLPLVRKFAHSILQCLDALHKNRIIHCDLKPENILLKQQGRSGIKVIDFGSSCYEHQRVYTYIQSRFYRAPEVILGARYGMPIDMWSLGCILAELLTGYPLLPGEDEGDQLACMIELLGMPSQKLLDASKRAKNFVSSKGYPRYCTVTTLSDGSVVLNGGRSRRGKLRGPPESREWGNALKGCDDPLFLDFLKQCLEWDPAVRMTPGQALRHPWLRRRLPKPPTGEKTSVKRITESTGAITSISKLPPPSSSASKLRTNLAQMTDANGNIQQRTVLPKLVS
The following applies: at 0.1 µM.

The target in experiment [7] is T1, Dual specificity tyrosine-phosphorylation-regulated kinase 2 (Homo sapiens). The following applies: at 1 µM.
Experiment [8] deals with Glycogen synthase kinase-3 alpha (Homo sapiens) (UniProt P49840). As to conditions: at 0.1 µM.
Chain of Glycogen synthase kinase-3 alpha (Homo sapiens) (P49840 2-483 limits assumed): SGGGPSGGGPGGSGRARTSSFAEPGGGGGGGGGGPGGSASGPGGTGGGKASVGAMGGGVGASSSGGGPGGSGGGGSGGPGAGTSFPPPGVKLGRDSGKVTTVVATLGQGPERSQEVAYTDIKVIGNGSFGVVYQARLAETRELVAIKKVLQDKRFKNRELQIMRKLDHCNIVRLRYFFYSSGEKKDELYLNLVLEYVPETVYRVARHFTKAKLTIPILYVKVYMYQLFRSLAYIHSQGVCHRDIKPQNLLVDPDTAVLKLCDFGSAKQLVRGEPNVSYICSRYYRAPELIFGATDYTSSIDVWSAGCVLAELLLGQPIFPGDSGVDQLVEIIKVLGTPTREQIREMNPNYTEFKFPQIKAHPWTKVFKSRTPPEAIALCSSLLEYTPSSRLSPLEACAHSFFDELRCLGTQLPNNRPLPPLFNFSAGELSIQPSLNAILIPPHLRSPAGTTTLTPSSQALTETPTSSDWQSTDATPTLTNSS
The target is the same in experiment [9]. As to conditions: at 1 µM.
For experiment [10], the target named is Glycogen synthase kinase-3 beta (Homo sapiens) (UniProt P49841). The following applies: at 0.1 µM.
Chain of Glycogen synthase kinase-3 beta (Homo sapiens) (P49841 whole entry, looked up): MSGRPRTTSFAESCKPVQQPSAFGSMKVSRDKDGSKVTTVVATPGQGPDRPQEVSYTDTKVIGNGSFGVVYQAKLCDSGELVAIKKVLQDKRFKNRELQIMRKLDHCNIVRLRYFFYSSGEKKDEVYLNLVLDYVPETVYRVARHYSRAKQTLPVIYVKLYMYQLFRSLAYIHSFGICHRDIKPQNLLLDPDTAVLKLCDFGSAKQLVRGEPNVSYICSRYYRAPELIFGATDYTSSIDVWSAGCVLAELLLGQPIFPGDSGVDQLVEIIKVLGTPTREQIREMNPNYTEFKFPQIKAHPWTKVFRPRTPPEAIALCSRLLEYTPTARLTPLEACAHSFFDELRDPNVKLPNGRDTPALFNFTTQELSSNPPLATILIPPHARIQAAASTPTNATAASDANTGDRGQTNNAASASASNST
Experiment [11] shares this target. As to conditions: at 1 µM.
For experiment [12], the target named is Homeodomain-interacting protein kinase 1 (Homo sapiens) (UniProt Q86Z02). As to conditions: at 0.1 µM.
Chain of Homeodomain-interacting protein kinase 1 (Homo sapiens) (Q86Z02 whole entry, looked up): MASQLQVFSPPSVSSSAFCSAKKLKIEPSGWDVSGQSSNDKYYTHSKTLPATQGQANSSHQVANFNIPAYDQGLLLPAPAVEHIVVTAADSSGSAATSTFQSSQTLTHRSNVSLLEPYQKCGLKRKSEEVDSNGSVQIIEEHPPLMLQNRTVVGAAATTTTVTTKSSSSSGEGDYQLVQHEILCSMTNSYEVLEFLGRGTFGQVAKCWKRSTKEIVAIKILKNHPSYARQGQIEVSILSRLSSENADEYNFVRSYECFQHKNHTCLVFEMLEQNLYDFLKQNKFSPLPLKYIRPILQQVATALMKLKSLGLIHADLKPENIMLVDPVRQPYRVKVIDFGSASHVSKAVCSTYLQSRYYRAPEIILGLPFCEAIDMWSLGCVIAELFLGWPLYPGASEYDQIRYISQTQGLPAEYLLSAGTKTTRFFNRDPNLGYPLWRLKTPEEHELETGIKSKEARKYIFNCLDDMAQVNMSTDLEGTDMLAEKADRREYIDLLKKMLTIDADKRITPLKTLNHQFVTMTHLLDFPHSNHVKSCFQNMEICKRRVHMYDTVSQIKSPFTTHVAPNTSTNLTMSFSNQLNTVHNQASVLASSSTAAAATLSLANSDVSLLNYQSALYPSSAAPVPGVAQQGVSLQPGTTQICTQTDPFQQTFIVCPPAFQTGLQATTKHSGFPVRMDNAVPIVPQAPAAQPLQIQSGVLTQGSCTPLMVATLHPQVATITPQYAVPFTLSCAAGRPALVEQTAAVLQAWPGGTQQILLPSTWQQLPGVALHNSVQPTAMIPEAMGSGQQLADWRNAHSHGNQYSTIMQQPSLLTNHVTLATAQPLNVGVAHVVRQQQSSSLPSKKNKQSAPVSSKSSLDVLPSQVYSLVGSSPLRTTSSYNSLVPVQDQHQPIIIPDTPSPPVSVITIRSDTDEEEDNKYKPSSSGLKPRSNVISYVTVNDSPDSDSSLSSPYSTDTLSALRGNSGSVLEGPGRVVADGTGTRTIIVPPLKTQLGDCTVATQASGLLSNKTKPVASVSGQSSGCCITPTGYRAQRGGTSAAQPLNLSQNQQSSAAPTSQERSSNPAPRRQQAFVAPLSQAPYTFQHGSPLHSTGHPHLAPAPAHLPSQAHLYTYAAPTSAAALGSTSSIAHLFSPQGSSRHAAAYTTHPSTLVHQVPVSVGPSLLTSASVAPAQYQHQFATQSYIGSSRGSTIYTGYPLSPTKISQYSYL
Experiment [13] shares this target. The following applies: at 1 µM.
The target in experiment [14] is T2, Homeodomain-interacting protein kinase 4 (Homo sapiens) (UniProt Q8NE63).
T2 sequence (whole entry): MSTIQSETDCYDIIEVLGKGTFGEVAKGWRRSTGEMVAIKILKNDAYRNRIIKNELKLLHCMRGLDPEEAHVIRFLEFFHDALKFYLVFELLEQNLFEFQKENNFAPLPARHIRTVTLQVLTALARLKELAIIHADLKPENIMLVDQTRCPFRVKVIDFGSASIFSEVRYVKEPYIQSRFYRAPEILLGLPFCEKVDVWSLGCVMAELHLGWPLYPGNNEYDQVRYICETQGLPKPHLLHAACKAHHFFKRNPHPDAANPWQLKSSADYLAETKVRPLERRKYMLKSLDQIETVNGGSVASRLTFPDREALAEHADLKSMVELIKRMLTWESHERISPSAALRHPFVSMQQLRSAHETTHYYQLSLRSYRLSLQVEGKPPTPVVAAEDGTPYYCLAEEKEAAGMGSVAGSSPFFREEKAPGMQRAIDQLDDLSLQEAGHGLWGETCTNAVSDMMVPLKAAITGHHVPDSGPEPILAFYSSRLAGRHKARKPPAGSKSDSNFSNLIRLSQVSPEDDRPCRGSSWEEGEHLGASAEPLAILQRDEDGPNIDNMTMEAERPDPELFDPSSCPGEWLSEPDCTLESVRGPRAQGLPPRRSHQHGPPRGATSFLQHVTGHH
As to conditions: at 0.1 µM.

In experiment [15] the target is T2, Homeodomain-interacting protein kinase 4 (Homo sapiens). As to conditions: at 1 µM.
The target of experiment [16] is Mitogen-activated protein kinase 9 (Homo sapiens) (UniProt P45984). As to conditions: at 0.1 µM.
Chain of Mitogen-activated protein kinase 9 (Homo sapiens) (P45984 whole entry, looked up): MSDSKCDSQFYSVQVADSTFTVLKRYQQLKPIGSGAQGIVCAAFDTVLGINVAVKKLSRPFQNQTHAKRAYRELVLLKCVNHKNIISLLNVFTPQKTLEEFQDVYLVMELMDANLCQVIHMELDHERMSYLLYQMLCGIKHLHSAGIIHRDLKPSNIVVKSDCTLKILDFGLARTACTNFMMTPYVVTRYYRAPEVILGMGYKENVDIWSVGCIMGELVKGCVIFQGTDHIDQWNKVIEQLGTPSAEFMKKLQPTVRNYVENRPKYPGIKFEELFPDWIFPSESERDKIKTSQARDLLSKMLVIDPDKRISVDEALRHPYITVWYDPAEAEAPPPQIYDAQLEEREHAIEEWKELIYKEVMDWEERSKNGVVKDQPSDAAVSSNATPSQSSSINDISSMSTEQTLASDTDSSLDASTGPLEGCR
Experiment [17] shares this target. As to conditions: at 1 µM.
Experiment [18] deals with Mitogen-activated protein kinase 1 (Homo sapiens) (UniProt P28482). As to conditions: at 0.1 µM.
Chain of Mitogen-activated protein kinase 1 (Homo sapiens) (P28482 whole entry): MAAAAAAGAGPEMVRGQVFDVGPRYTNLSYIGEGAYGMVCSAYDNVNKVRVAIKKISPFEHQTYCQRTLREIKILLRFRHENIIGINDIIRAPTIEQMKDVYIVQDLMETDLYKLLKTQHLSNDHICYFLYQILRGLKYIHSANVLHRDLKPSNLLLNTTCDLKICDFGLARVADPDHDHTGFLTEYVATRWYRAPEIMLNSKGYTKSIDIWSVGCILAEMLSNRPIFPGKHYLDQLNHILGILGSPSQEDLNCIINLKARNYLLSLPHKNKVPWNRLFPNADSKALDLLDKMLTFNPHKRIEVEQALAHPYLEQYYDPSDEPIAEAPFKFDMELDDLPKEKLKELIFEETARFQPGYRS
Experiment [19] has the same target. As to conditions: at 1 µM.
The target in experiment [20] is Mitogen-activated protein kinase 3 (Homo sapiens) (UniProt P27361). The following applies: at 0.1 µM.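 Further: each value is a mean inhibition figure.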
Chain of Mitogen-activated protein kinase 3 (Homo sapiens) (P27361 whole entry): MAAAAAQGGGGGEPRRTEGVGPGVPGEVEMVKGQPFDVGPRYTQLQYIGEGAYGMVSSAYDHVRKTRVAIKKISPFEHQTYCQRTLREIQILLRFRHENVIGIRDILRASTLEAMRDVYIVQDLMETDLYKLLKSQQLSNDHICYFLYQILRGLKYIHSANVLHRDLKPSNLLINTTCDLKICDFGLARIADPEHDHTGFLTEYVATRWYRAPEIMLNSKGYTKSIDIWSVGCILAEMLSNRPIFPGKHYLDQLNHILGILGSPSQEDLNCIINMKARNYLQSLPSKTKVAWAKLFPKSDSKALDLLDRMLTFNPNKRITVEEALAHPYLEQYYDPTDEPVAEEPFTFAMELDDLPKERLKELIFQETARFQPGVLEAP

Seven molecules from ChEMBL document CHEMBL1961873, “Compounds: GSK PKIS; Assays: Nanosyn kinase panel” (2012) can be followed below.

Chain of Dual specificity protein kinase CLK3 (Homo sapiens) (P49761 whole entry, looked up): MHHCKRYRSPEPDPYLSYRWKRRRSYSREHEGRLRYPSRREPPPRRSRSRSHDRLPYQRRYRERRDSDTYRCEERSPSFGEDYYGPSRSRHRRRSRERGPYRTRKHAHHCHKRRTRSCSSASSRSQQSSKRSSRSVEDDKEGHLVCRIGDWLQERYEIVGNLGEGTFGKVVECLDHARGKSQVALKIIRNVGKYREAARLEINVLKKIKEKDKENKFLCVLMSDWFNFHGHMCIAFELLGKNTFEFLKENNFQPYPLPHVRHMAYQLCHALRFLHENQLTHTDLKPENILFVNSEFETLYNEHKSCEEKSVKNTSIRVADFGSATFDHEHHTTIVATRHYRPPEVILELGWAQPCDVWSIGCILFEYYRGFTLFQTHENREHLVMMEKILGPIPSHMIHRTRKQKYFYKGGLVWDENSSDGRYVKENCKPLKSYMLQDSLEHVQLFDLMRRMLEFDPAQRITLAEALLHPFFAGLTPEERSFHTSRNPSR

In the case of `CCCN1CCC(c2ccc(Nc3nc(Nc4cc(F)ccc4C(N)=O)c4cc[nH]c4n3)c(OC)c2)CC1`, the inhibition in [1] came to 22%; in experiment [2], 63.1%; in experiment [3], 81.9%; in experiment [4] it was 65.2%; in experiment [5] it was 81.9%; in experiment [6], 10.3%. Besides, the inhibition in experiment [7] was 49%; in [8], 6.12%; in experiment [9] it was 8.5%; in [10], 4.67%; in experiment [11], 9.55%; in experiment [12], 49.2%. In addition, the inhibition in experiment [13] amounted to 81.5%; in experiment [14], 59.6%; in experiment [15], 84.6%; in [16], 68%; in experiment [17] it was 83.8%; in experiment [18], 9.4%. The inhibition stood at 30.2% in experiment [19] and 4.94% in experiment [20].

For the molecule `Nc1ncc(-c2cccc(S(N)(=O)=O)c2)c2scc(-c3ccc(F)c(Cl)c3)c12`, the inhibition is 0.34% in experiment [1]; 2.01% in experiment [2]; 3.66% in experiment [3]; -0.65% in [4]; 0.74% in [5]; 3.42% in [6]. Besides, the inhibition in experiment [7] came to 2.46%; in experiment [8], 3.06%; in [9] it was 4.87%; in [10], 2.78%; in experiment [11], 3.65%; in experiment [12], 0.64%. For the same molecule, the inhibition in [13] came to 3.02%; in experiment [14], 1.4%; in [15], 4.49%; in experiment [16], 2.92%; in [17], 20.5%; in experiment [18], 6.27%. Moreover, the inhibition in experiment [19] turned out to be 7.98%; in experiment [20], 3.4%.

For the molecule `CCn1c(-c2nonc2N)nc2cnc(Oc3cccc(NC(=O)c4ccc(N(C)C)cc4)c3)cc21`, the inhibition in experiment [1] was 0.75%; in experiment [2] it was 0.93%; in [3] it was 5.38%; in [4] it was -0.45%; in experiment [5] it was 4.48%; in experiment [6], 1%. Moreover, the inhibition in experiment [7] is 2.79%; in [8], 8.94%; in experiment [9] it was 46.6%; in experiment [10], 6.2%; in [11], 41%; in experiment [12], -2.28%. The inhibition is 1.69% in experiment [13]; -1.11% in experiment [14]; 3.8% in experiment [15]; 2.94% in experiment [16]; 3.41% in experiment [17]; 1.18% in experiment [18]. Further, the results for the inhibition in experiment [19] and in experiment [20] were 3.77% and 1.53%, respectively.

As to `COc1cc(N2CCN(C(C)C)CC2)ccc1Nc1nc(Nc2ccc(F)cc2C(N)=O)c2cc[nH]c2n1`, the inhibition amounted to 13.2% in experiment [1]; 45.2% in [2]; 86.5% in [3]; 49.1% in [4]; 76.6% in experiment [5]; 5.36% in [6]. Besides, the inhibition in [7] worked out at 36.4%; in experiment [8], 3.88%; in experiment [9] it was 5.19%; in experiment [10], 2.71%; in experiment [11] it was 7.27%; in experiment [12], 33.9%. The inhibition in experiment [13] came to 73.7%; in experiment [14], 44.8%; in [15], 75.1%; in experiment [16], 65.5%; in experiment [17], 89.1%; in [18], 2.91%. Besides, the inhibition stood at 15.3% in experiment [19] and 2.87% in experiment [20].

For `COc1cc2c(cc1Nc1nc(Nc3ccsc3C(N)=O)c3cc[nH]c3n1)N(C(=O)CN(C)C)CCC2(C)C`, the inhibition in [1] came to 4.74%; in [2], 4.97%; in experiment [3], 15.5%; in experiment [4], 1.64%; in experiment [5] it was 10.2%; in [6], 4.55%. The inhibition in experiment [7] came to 6.57%; in [8], 7.63%; in experiment [9], 21.1%; in experiment [10], 5.85%; in experiment [11], 17%; in [12] it was 0.05%. The inhibition in [13] was 7.66%; in experiment [14] it was -0.16%; in [15], 6.13%; in [16], 7.73%; in experiment [17], 13.9%; in [18], 4.87%. Besides, the values for the inhibition in [19] and in [20] were 12.2% and 3.02%, respectively.

`COc1ccc(-c2oc3ncnc(N)c3c2-c2ccc(NC(=O)Nc3cc(C(F)(F)F)ccc3F)cc2)cc1`: the inhibition in [1] is 4.8%; in experiment [2], 0.67%; in experiment [3] it was 2.07%; in [4] it was -0.07%; in experiment [5], 2.26%; in experiment [6] it was 1.92%. In addition, the inhibition amounted to 5.52% in experiment [7]; 3.93% in [8]; 17.3% in experiment [9]; 3.17% in experiment [10]; 15.2% in experiment [11]; 13.5% in experiment [12]. The inhibition in experiment [13] was found to be 62%; in experiment [14], 68.7%; in experiment [15] it was 88.8%; in [16], 7.38%; in experiment [17], 19.9%; in experiment [18] it was 7.13%. In addition, the inhibition in [19] was 6.23%; in experiment [20] it was 3.48%.

On to `COc1cccc(-n2ncc3c(N/N=C/c4ccc(F)cc4)ncnc32)c1`, for which the inhibition in experiment [1] worked out at 6.29%; in experiment [2] it was 6.93%; in experiment [3], 24.2%; in [4], 4.09%; in experiment [5] it was 16.3%; in experiment [6], 5.25%. Besides, the inhibition stood at 18.8% in experiment [7]; 64% in experiment [8]; 87.7% in [9]; 54.6% in experiment [10]; 83% in [11]; 11.9% in experiment [12]. Further, the inhibition in experiment [13] amounted to 27.1%; in [14] it was 9.35%; in [15], 20.9%; in [16] it was 1.94%; in experiment [17] it was 4.28%; in experiment [18] it was 5.5%. Besides, the inhibition in [19] was 2.32%; in [20] it was 2.41%.

As a reminder, the inhibition is the change of the read-out against control, counted positive when it falls.
